Activity calls are given as the source filed them. How the source made its calls: active means hit-call score of the fitted dose curve at least 0.9, where 1 is the maximum; inactive means score below 0.9.
assay: CCTE_Shafer_MEA_acute_per_network_burst_electrodes_number_mean: CCTE's Neural Acute Assay for Mean Number of Electrodes in a Network Burst, Shafer Lab (AID 2284021);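 further: curves fitted for decreases only so hits reduce electrodes per burst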
Description: CCTE_Shafer_MEA_acute assay is conducted using Axion Biosystems 48 well microelectrode array (MEA) plates and Maestro recording system. Each well of the MEA plate contains a grid of 16 microelectrodes embedded in the culture surface. Electrically active cells, such as neurons, can be cultured over the electrodes, and electrical activity in these cells can be recorded extracellularly. The spontaneous firing of neurons is captured from each electrode on a microsecond timescale providing both temporally and spatially precise data. […] The CCTE_Shafer_MEA_acute assay uses primary cultures of rat cortical neurons. As these cultures mature over time, neural networks develop functional activity and form cohesive networks in which electrical activity can be highly coordinated. Baseline 40-minute recordings are made on days post-plating 13 or 15, followed by a secondary 40-minute recording after chemical exposure.CCTE_Shafer_MEA_acute_per_network_burst_electrodes_number_mean is a component of the CCTE_Shafer_MEA_acute assay. It measures the average number of electrodes with activity during a network burst (a temporally-clustered group of action potential firing across multiple electrodes) in a recording in a microelectrode array (MEA) using Axion Biosystems Maestro 768 channel amplifier with the AxIS adaptive spike detector. The recordings before and after chemical treatment are used to calculate a percent change in the mean number of electrodes participating in network bursts in each well.Data from the assay component CCTE_Shafer_MEA_acute_per_network_burst_electrodes_number_mean was analyzed into 1 assay endpoint. This assay endpoint, CCTE_Shafer_MEA_acute_per_network_burst_electrodes_number_mean, was analyzed in the negative analysis fitting direction relative to DMSO as the negative control and baseline of activity. Using a type of functional reporter, gain or loss-of-signal activity can be used to understand electrical activity.
Spontaneous activity in the cortical cultures was recorded using an Axion Biosystems Maestro 768 channel amplifier and Axion Integrated Studios (AxIS) v1.8 (or later) software. The amplifier recorded from all channels simultaneously (gain = 1200 x; sampling rate = 12.5 kHz/channel): raw signals were filtered with a Butterworth band-pass filter (300-5000 Hz), which filters out slower local field potentials leaving only fast potentials, i.e., "spikes", arising from extracellular currents associated with action potentials (Pine 2006; Wheeler and Nam 2011). On-line spike detection of filtered signals was conducted with the AxIS adaptive spike detector, using a threshold of 8x the root mean squared (rms) noise on each channel. Any electrodes with rms noise levels greater than 5 uV were grounded (e.g., no data were recorded). Once grounded, an electrode was grounded for the duration of the experiment. All recordings were conducted at 37 C. Wells were deemed usable if on the day of the exposure >/= 10 electrodes were active (defined as >/= 5 spikes/min). On DIV 13 or 15, a minimum of three wells from one cortical culture preparation were treated with each compound (0.03-40 uM). Prior to recording baseline activity, each mwMEA plate was placed in the Maestro at 37 C and allowed to sit for 20 min while firing rates stabilized. Baseline activity (40 min) was recorded before the addition of each compound. An additional 40 min of spontaneous activity was recorded in the presence of each compound. Changes in network parameters relative to baseline were assessed following compound treatment.

SMILES | outcome | AC50
O=C1NS(=O)(=O)c2ccccc21 | inactive | 
CN(C)CCOC(c1ccccc1)c1ccccc1 |  | 1.25 µM (active)
OCC(CO)(CBr)CBr | inactive | 
CCCCCCCCCCCC | inactive | 
CCCCc1oc2ccccc2c1C(=O)c1cc(I)c(OCCN(CC)CC)c(I)c1 | inactive | 
CC(=O)Nc1ccc(O)cc1 | inactive | 
O=C(CCCN1CCC(O)(c2ccc(Cl)cc2)CC1)c1ccc(F)cc1 | inactive | 
N=C(N)c1ccc(OCCCCCOc2ccc(C(=N)N)cc2)cc1 |  | 2.5 µM (active)
CCCCC=O | inactive | 
Oc1ccc(Cc2ccccc2O)cc1 | inactive | 
Oc1c(Cl)cc(Cl)cc1Sc1cc(Cl)cc(Cl)c1O | inactive | 
CCC(C)c1ccccc1O (configuration not stated) | inactive | 

Source: PubChem BioAssay (EPA / NIEHS)
